About 420 (0.61%) of roughly 69,000 compounds showed an effect of 50% or more. Shown is part of a subset that was picked to be rich in strong results.

This test concerns the target T1, Histidine--tRNA ligase (Leishmania infantum) (UniProt A4I591).
T1 sequence (whole entry): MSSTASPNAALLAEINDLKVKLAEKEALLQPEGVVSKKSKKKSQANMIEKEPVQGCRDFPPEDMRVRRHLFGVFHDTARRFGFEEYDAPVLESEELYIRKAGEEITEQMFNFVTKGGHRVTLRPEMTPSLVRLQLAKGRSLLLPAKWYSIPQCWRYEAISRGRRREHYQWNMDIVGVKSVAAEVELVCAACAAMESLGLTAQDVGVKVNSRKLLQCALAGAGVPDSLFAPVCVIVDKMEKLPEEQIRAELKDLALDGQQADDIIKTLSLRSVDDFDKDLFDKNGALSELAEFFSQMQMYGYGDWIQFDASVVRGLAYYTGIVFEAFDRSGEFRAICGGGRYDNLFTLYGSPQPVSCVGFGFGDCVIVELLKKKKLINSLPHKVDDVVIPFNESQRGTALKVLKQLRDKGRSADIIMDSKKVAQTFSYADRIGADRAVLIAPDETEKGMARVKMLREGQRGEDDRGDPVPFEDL
As to the kind of experiment: Leishmania infantum Histidine tRNA synthetase (LdHisRS). Type of test: functional. Also on record: scale not given: in the data most compounds retested in dose-response had high values. To be noted: 30 µM.
In the case of `O=C(Nc1ccc2c(ccn2CCN2CCOCC2)c1)c1ccncc1`, the Percent Effect came to 25.7%. `CCn1nc2c(cc1=O)CN(CC(=O)Nc1cc(C)no1)CC2`: the Percent Effect came to 15.2%.

`CC(=O)N1CC[C@H]2CC(=O)N(C3CC3)CC[C@H]2C1`: the Percent Effect was 22.2%. Regarding `Cn1cc(NC(=O)N2CCCC2c2cccnc2)ccc1=O` (stereo unspecified), the Percent Effect was determined as 100%. Under `Cc1ccc(-c2nc(CC(=O)N3CCN(c4cnccn4)CC3)cs2)o1` stands 28.7%.

In the case of `Cc1nnc([C@@H]2CCO[C@@H]3CCN(C(=O)Cc4ccccn4)C[C@@H]32)o1`, the Percent Effect was found to be 15.8%. Regarding `Cc1noc(C)c1CC(=O)N1CCC(Nc2cccnn2)CC1`, the Percent Effect came to 12.5%.

For `Cn1nc(Cn2ccnc2)c2c1CN(c1ncccn1)C2`, the Percent Effect turned out to be 3.51%.

`Cn1ccc2c(-c3cc(N)nc(N4CCOCC4)n3)ccnc21`: the Percent Effect was 19.1%. Under `CO[C@@H]1CC[C@H]2[C@H]1OCCN2Cc1ccc(F)c(F)c1` stands 8.33%; under `Cc1ccc(C(=O)N2CCn3cnc(COCC4CC4)c3C2)cn1`, 15%. In the case of `CCC1CN(CC(=O)NCCN2CCCC2)c2ccccc2S1` (stereo unspecified) it was 31.5%; in that of `Cc1cc(C(=O)N2C[C@@H]3CN(S(C)(=O)=O)CCO[C@@H]3C2)c(C)o1`, -1.75%. As to `COc1cc(CCO)c(OC)c2c1OCO2`, the Percent Effect was found to be 51.7%. Under `COc1ccccc1N1CCC(CNCc2cccc(O)c2)C1` (stereo unspecified) stands 21.4%. In the case of `Cc1cc(NC(=O)CN2CCc3nn(C)c(=O)cc3C2)on1` it was 56.7%; in that of `COc1ncccc1CN1C[C@@H]2C[C@@H](C(=O)NCC3CC3)N(C)[C@@H]2C1`, 24.8%.

In the case of `O=C(O)C1c2nc[nH]c2CCN1Cc1ccccc1-c1ccccc1` (stereo unspecified), the Percent Effect was 28.8%. Under `COCCN1C(=O)[C@H]2CC[C@@H]1CN(Cc1nnc(C3CC3)o1)C2` stands -2.04%. In the case of `O=C1[C@H]2CN(CC3CCOCC3)C[C@H]2CN1c1ccsc1` it was 8%; in that of `Cc1cc(N2CCC(CC(N)=O)CC2)nc(-c2ccncc2)n1`, 15.6%.

As to `O=C1N(Cc2ccccn2)C[C@H]2CN(S(=O)(=O)c3ccccc3)CCN12`, the Percent Effect worked out at 24.3%. Under `O=C(NCc1ccco1)[C@H]1COC[C@H]2CN(Cc3ccccn3)C[C@H]21` stands 14%.

Turning to `CC1CCN(S(=O)(=O)c2cccn(CC(=O)N3CCOCC3)c2=O)CC1`, the Percent Effect came out at -7.77%. Regarding `CN1CCCc2cc(-c3cncn3CCNC3CCS(=O)(=O)C3)ccc21` (stereo unspecified), the Percent Effect was 26.8%. Under `CCSCCC(C)NC(=O)Nc1cccn(C)c1=O` (stereo unspecified) stands 29.5%; under `Cc1noc(C[C@@H]2COC[C@H]3CN(S(=O)(=O)C4CC4)C[C@@H]23)n1`, 12.8%; under `CC(C)=CCN1C[C@H]2CC[C@@H]1CN(C(=O)CCc1n[nH]c(C)n1)C2`, -42.5%. Take `Cc1cnc(C(=O)N2C[C@H]3CN(Cc4cccs4)C[C@H]3C2)cn1`: the Percent Effect amounted to -3.19%. In the case of `COc1cccc2c1ccn2CC(=O)N1CCCC(C(=O)O)C1` (stereo unspecified) it was 7.89%.

On to `Cc1cc(CN2CCCC2)cc(Oc2ccc3c(c2)CC(CN)O3)c1` (stereo unspecified), for which the Percent Effect is 12.5%. Under `CC(Nc1nc(-c2ccncc2)nc2c1CCNC2)c1ccccc1` (stereo unspecified) stands 54.1%; under `O=C1NC(c2ccccc2)=N[C@@]12CC[C@@H]1CN(Cc3ccncc3)C[C@@H]12`, 25%; under `N#Cc1ccc(C(=O)N2C[C@H](OCc3cccnc3)[C@H]3COC[C@H]32)cc1`, 6.94%. In the case of `CN1CC(NC(=O)CCOc2cccc(Cl)c2)CC1=O` (stereo unspecified) it was 4.22%. Under `c1ccc(Oc2nccc3occc23)c(CN2CCCCC2)c1` stands 23.7%; under `Cc1c(-c2cc(C(F)(F)F)nc(N3CCC(N)CC3)n2)cnn1C`, 19.4%; under `c1coc(CN2CCO[C@H]3[C@@H](OCC4CC4)CC[C@@H]32)c1`, 9.62%. With `Cc1cc(=O)n(C)cc1NC(=O)Cc1cccc(Cl)c1`, the Percent Effect turned out to be 107%. In the case of `CC(NC(=O)N1CCC(OCc2ccccc2)CC1)c1nncn1C` (stereo unspecified) it was 20.3%; in that of `Cc1ccc(CN2CC[C@H]3[C@H]2CCN3S(C)(=O)=O)s1`, 20%. Under `CNc1cc2c(nn1)CCN(C(=O)c1ccoc1)C2` stands 10.7%; under `O=C(c1ccc2[nH]ccc2c1)N1CCn2cnc(COCC3CC3)c2C1`, 61.2%. Consider `COCc1nc2cc(NCc3nc(C)cs3)ccc2o1`, for which the Percent Effect amounted to 106%. Under `CN(C)CCO[C@H]1CN(Cc2ccc3c(c2)OCO3)[C@@H]2COC[C@H]12` stands 17.1%; under `CN1CCN(Cc2cnn(-c3ccccc3Cl)c2)[C@H]2CS(=O)(=O)C[C@H]21`, 5.71%. Under `Cc1c(CN2CCOCC2)c(O)n(CCc2ccccc2)c(=O)c1C#N` stands 60.5%. In the case of `COCCNc1cc(-c2ccccc2CCN)c2cc[nH]c2n1` it was 4.84%; in that of `COCCn1cc(NCc2cn(C)nc2-c2ccncc2)cn1`, 51.8%.

In the case of `O=C(NCc1cccnc1N1CCc2ccccc2C1)c1cnc[nH]1`, the Percent Effect came to 18.6%. Under `O=C1CCC(C(=O)Nc2cnn(-c3ccccc3Cl)c2)N1` (stereo unspecified) stands 19.5%.

`Cc1ccc(CN2CC[C@@H]3OCCN(Cc4ccncc4)[C@H]3CC2)s1`: the Percent Effect is 15.1%. In the case of `CC(C)c1nc2cc(NC(=O)Cn3ccc(=O)[nH]c3=O)ccc2o1` it was 14%; in that of `Cc1nnc(NCc2ccccc2F)c(C#N)c1C`, 49.5%. Consider `CC(=O)N1[C@H](CN(C)C)C[C@@H]2CN(C(=O)c3ccsc3)CC[C@@H]21`, for which the Percent Effect is 15.4%.

For `Cn1cc(NC(=O)N2CCN(Cc3cscn3)CC2)ccc1=O`, the Percent Effect worked out at 74.8%.
